{"source": "the supplement of paper PMC8728848", "binders": {"B1": {"name": "CLEC5A (Homo sapiens), Q9NY25 (protein)", "chain": "MNWHMIISGLIVVVLKVVGMTLFLLYFPQIFNKSNDGFTTTRSYGTVSQIFGSSSPSPNGFITTRSYGTVCPKDWEFYQARCFFLSTSESSWNESRDFCKGKGSTLAIVNTPEKLKFLQDITDAEKYFIGLIYHREEKRWRWINNSVFNGNVTNQNQNFNCATIGLTKTFDAASCDISYRRICEKNAK"}}, "experiment_in_all_cases": "glycan array binding signal (z-score within array); higher = stronger binding", "conditions_in_all_cases": "glycan notation: IUPAC condensed, linker removed", "key": {"[1]": {"molecular_target": "Glc(a1-6)Glc(a1-6)Glc(a1-6)Glc(a1-6)Glc", "in_short": "(§1)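 Negative Z-scores can be read as non-binding. The Z-score is calculated within each array and then averaged across arrays of one protein sequence at different concentrations or buffers and across linkers. Arrays, 3228 in all, were curated from the Consortium for Functional Glycomics database and kept only where the protein sequence was available.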"}, "[2]": {"molecular_target": "Glc(a1-6)Glc(a1-6)Glc(a1-6)Glc(a1-6)Glc(a1-6)Glc(a1-6)Glc", "in_short": "as §1"}, "[3]": {"molecular_target": "Glc(a1-6)Glc(a1-6)Glc(a1-6)Glc(a1-6)Glc(a1-6)Glc(a1-6)Glc(a1-6)Glc(a1-6)Glc(a1-6)Glc(a1-6)Glc(a1-6)Glc(a1-6)Glc", "in_short": "as §1"}, "[4]": {"molecular_target": "Glc(b1-3)Glc(b1-3)Glc(b1-3)Glc(b1-3)Glc", "in_short": "as §1"}, "[5]": {"molecular_target": "Glc(b1-3)Glc(b1-3)Glc(b1-3)Glc(b1-3)Glc(b1-3)Glc(b1-3)Glc", "in_short": "as §1"}, "Glc(b1-4)Glc": {"molecular_target": "Glc(b1-4)Glc", "in_short": "as §1"}, "[6]": {"molecular_target": "Glc(b1-6)Glc(b1-6)Glc(b1-6)Glc(b1-6)Glc(b1-6)Glc(b1-6)Glc(b1-6)Glc(b1-6)Glc(b1-6)Glc(b1-6)Glc(b1-6)Glc", "in_short": "as §1"}, "GlcA(b1-3)Gal": {"molecular_target": "GlcA(b1-3)Gal", "in_short": "as §1"}, "[7]": {"molecular_target": "GlcA(b1-3)Gal(b1-4)GlcNAc(b1-3)Gal(b1-4)Glc", "in_short": "as §1"}, "[8]": {"molecular_target": "GlcA(b1-3)GlcNAc(b1-4)GlcA(b1-3)GlcNAc", "in_short": "as §1"}, "[9]": {"molecular_target": "GlcA3S(b1-3)Gal(b1-4)GlcNAc(b1-3)Gal(b1-4)Glc", "in_short": "as §1"}, "[10]": {"molecular_target": "GlcNAc(a1-4)Gal(b1-3)[Fuc(a1-2)]Gal", "in_short": "as §1"}, "[11]": {"molecular_target": "GlcNAc(a1-4)Gal(b1-4)GlcNAc", "in_short": "as §1"}, "[12]": {"molecular_target": "GlcNAc(a1-4)Gal(b1-4)GlcNAc(b1-3)Gal(b1-4)[Fuc(a1-3)]GlcNAc(b1-3)Gal(b1-4)[Fuc(a1-3)]GlcNAc", "in_short": "as §1"}, "GlcNAc(b1-3)Gal(b1-4)Glc": {"molecular_target": "GlcNAc(b1-3)Gal(b1-4)Glc", "in_short": "as §1"}, "[13]": {"molecular_target": "GlcNAc(b1-3)Gal(b1-4)GlcNAc(b1-2)Man(a1-3)[GlcNAc(b1-3)Gal(b1-4)GlcNAc(b1-2)Man(a1-6)]Man(b1-4)GlcNAc(b1-4)[Fuc(a1-6)]GlcNAc", "in_short": "as §1"}, "[14]": {"molecular_target": "GlcNAc(b1-3)Gal(b1-4)GlcNAc(b1-3)Gal(b1-4)GlcNAc(b1-3)Gal(b1-4)GlcNAc(b1-3)Gal(b1-4)GlcNAc(b1-2)Man(a1-3)[GlcNAc(b1-3)Gal(b1-4)GlcNAc(b1-3)Gal(b1-4)GlcNAc(b1-3)Gal(b1-4)GlcNAc(b1-3)Gal(b1-4)GlcNAc(b1-2)Man(a1-6)]Man(b1-4)GlcNAc(b1-4)[Fuc(a1-6)]GlcNAc", "in_short": "as §1"}, "Kdn(a2-6)Gal": {"molecular_target": "Kdn(a2-6)Gal", "in_short": "as §1"}, "Man(a1-2)Man": {"molecular_target": "Man(a1-2)Man", "in_short": "as §1"}, "[15]": {"molecular_target": "Man(a1-2)Man(a1-6)[Man(a1-3)]Man(a1-6)[Man(a1-2)Man(a1-2)Man(a1-3)]Man", "in_short": "as §1"}, "[16]": {"molecular_target": "Man(a1-3)[Man(a1-6)]Man(a1-6)[Man(a1-3)]Man(b1-4)GlcNAc(b1-4)GlcNAc", "in_short": "as §1"}, "[17]": {"molecular_target": "Neu5Ac(a2-3)Gal(b1-3)GlcNAc(b1-4)Gal(b1-4)Glc", "in_short": "as §1"}, "[18]": {"molecular_target": "Neu5Ac(a2-3)Gal(b1-3)GlcNAc6S", "in_short": "as §1"}, "[19]": {"molecular_target": "Neu5Ac(a2-3)Gal(b1-4)[Fuc(a1-3)]GlcNAc(b1-3)GalNAc", "in_short": "as §1"}, "[20]": {"molecular_target": "Neu5Ac(a2-3)Gal(b1-4)[Fuc(a1-3)]GlcNAc(b1-4)GalNAc(b1-3)Gal(b1-4)Glc", "in_short": "as §1"}, "[21]": {"molecular_target": "Neu5Ac(a2-3)Gal(b1-4)[Fuc2Me(a1-3)]GlcNAc(b1-3)Gal", "in_short": "as §1"}, "[22]": {"molecular_target": "Neu5Ac(a2-3)Gal6S(b1-4)[Fuc(a1-3)]GlcNAc", "in_short": "as §1"}, "[23]": {"molecular_target": "Neu5Ac(a2-6)Gal(b1-3)GlcNAc(b1-3)[Fuc(a1-3)[Gal(b1-4)]GlcNAc(b1-6)]Gal(b1-4)Glc", "in_short": "as §1"}, "[24]": {"molecular_target": "Neu5Ac(a2-6)Gal(b1-4)GlcNAc(b1-2)Man(a1-3)[Neu5Ac(a2-3)Gal(b1-4)GlcNAc(b1-2)Man(a1-6)]Man(b1-4)GlcNAc(b1-4)GlcNAc", "in_short": "as §1"}, "[25]": {"molecular_target": "Neu5Ac(a2-6)Gal(b1-4)GlcNAc(b1-3)Gal(b1-4)GlcNAc(b1-3)GalNAc", "in_short": "as §1"}, "[26]": {"molecular_target": "Neu5Ac(a2-6)Gal(b1-4)GlcNAc(b1-3)Gal(b1-4)[Fuc(a1-3)]GlcNAc(b1-3)Gal(b1-4)[Fuc(a1-3)]GlcNAc", "in_short": "as §1"}, "[27]": {"molecular_target": "Neu5Ac(a2-8)Neu5Ac(a2-3)[Gal(b1-3)GalNAc(b1-4)]Gal(b1-4)Glc", "in_short": "as §1"}, "[28]": {"molecular_target": "Neu5Ac(a2-8)Neu5Ac(a2-8)Neu5Ac(a2-3)[Gal(b1-3)GalNAc(b1-4)]Gal(b1-4)Glc", "in_short": "as §1"}, "[29]": {"molecular_target": "Neu5Ac(b2-6)Gal(b1-4)GlcNAc", "in_short": "as §1"}, "Neu5Ac(b2-6)GalNAc": {"molecular_target": "Neu5Ac(b2-6)GalNAc", "in_short": "as §1"}, "[30]": {"molecular_target": "Neu5Ac9Ac(a2-3)Gal(b1-3)GlcNAc", "in_short": "as §1"}, "[31]": {"molecular_target": "Neu5Gc(a2-8)Neu5Ac(a2-3)Gal(b1-4)GlcNAc", "in_short": "as §1"}, "[32]": {"molecular_target": "Xyl(b1-2)[Man(a1-3)][Man(a1-6)]Man(b1-4)GlcNAc(b1-4)[Fuc(a1-3)]GlcNAc", "in_short": "as §1"}}, "note": "About 410 targets per protein were measured; listed, in parts, are those with the strongest signals and a random draw of the rest.", "data": [{"binder": "B1", "values": [{"measurement": "glycan array binding signal (z-score)", "setting": "[1]", "result": -0.32}, {"measurement": "glycan array binding signal (z-score)", "setting": "[2]", "result": 1.51}, {"measurement": "glycan array binding signal (z-score)", "setting": "[3]", "result": 2.19}, {"measurement": "glycan array binding signal (z-score)", "setting": "[4]", "result": 6.52}, {"measurement": "glycan array binding signal (z-score)", "setting": "[5]", "result": 1.8}, {"measurement": "glycan array binding signal (z-score)", "setting": "Glc(b1-4)Glc", "result": -0.371}, {"measurement": "glycan array binding signal (z-score)", "setting": "[6]", "result": 1.8}, {"measurement": "glycan array binding signal (z-score)", "setting": "GlcA(b1-3)Gal", "result": -0.34}, {"measurement": "glycan array binding signal (z-score)", "setting": "[7]", "result": -0.32}, {"measurement": "glycan array binding signal (z-score)", "setting": "[8]", "result": -0.32}, {"measurement": "glycan array binding signal (z-score)", "setting": "[9]", "result": -0.074}, {"measurement": "glycan array binding signal (z-score)", "setting": "[10]", "result": -0.32}, {"measurement": "glycan array binding signal (z-score)", "setting": "[11]", "result": -0.125}, {"measurement": "glycan array binding signal (z-score)", "setting": "[12]", "result": 1.74}, {"measurement": "glycan array binding signal (z-score)", "setting": "GlcNAc(b1-3)Gal(b1-4)Glc", "result": 6.6}, {"measurement": "glycan array binding signal (z-score)", "setting": "[13]", "result": -0.014}, {"measurement": "glycan array binding signal (z-score)", "setting": "[14]", "result": 1.7}, {"measurement": "glycan array binding signal (z-score)", "setting": "Kdn(a2-6)Gal", "result": -0.32}, {"measurement": "glycan array binding signal (z-score)", "setting": "Man(a1-2)Man", "result": 1.03}, {"measurement": "glycan array binding signal (z-score)", "setting": "[15]", "result": -0.249}, {"measurement": "glycan array binding signal (z-score)", "setting": "[16]", "result": 0.488}, {"measurement": "glycan array binding signal (z-score)", "setting": "[17]", "result": -0.012}, {"measurement": "glycan array binding signal (z-score)", "setting": "[18]", "result": 0.026}, {"measurement": "glycan array binding signal (z-score)", "setting": "[19]", "result": 1.67}, {"measurement": "glycan array binding signal (z-score)", "setting": "[20]", "result": -0.32}, {"measurement": "glycan array binding signal (z-score)", "setting": "[21]", "result": 0.548}, {"measurement": "glycan array binding signal (z-score)", "setting": "[22]", "result": 0.366}, {"measurement": "glycan array binding signal (z-score)", "setting": "[23]", "result": 0.258}, {"measurement": "glycan array binding signal (z-score)", "setting": "[24]", "result": -0.161}, {"measurement": "glycan array binding signal (z-score)", "setting": "[25]", "result": -0.189}, {"measurement": "glycan array binding signal (z-score)", "setting": "[26]", "result": -0.16}, {"measurement": "glycan array binding signal (z-score)", "setting": "[27]", "result": -0.133}, {"measurement": "glycan array binding signal (z-score)", "setting": "[28]", "result": -0.191}, {"measurement": "glycan array binding signal (z-score)", "setting": "[29]", "result": -0.302}, {"measurement": "glycan array binding signal (z-score)", "setting": "Neu5Ac(b2-6)GalNAc", "result": -0.184}, {"measurement": "glycan array binding signal (z-score)", "setting": "[30]", "result": -0.191}, {"measurement": "glycan array binding signal (z-score)", "setting": "[31]", "result": -0.121}, {"measurement": "glycan array binding signal (z-score)", "setting": "[32]", "result": -0.32}]}]}
